Reference: PubChem BioAssay (NCATS)
Results filed as inconclusive are left out. The source made the active and inactive calls. Calls follow the shape of the dose curve; as a rule, active = well fitted cell-killing curve with a large enough effect; inconclusive = small, poorly fitted or top-dose-only effect, or effect the other way; inactive = flat fitted curve, though single readings scatter.

What was measured:
Assay in all cases: Primary qHTS to identify gynecologic anti-cancer compounds using libraries of approved drugs and bioactive compounds (AID 1345084); also: nearly all actives have a fitted effect of over 55% in size
[1] = test system: C33A; conditions: Gynecologic cancer cell panel viability, ATPlite luminescence, 48 h; series mostly up to 57.5 µM
In short: (§1)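 In this quantitative HTS, cell killing is estimated from loss of ATP-dependent luciferase light. Cells see five compound concentrations over a 48 h exposure.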

[2] = test system: CAOV3; conditions: Gynecologic cancer cell panel viability, ATPlite luminescence, 48 h; series mostly up to 57.5 µM
In short: as §1

[3] = test system: CASKI; conditions: Gynecologic cancer cell panel viability, ATPlite luminescence, 48 h; series mostly up to 57.5 µM
In short: as §1

[4] = test system: Es-2; conditions: Gynecologic cancer cell panel viability, ATPlite luminescence, 48 h; series mostly up to 57.5 µM
In short: as §1

[5] = test system: HeLa; conditions: Gynecologic cancer cell panel viability, ATPlite luminescence, 48 h; series mostly up to 57.5 µM
In short: as §1

[6] = test system: Hek293T; conditions: Gynecologic cancer cell panel viability, ATPlite luminescence, 48 h, control line for the selectivity index; series mostly up to 57.5 µM
In short: as §1

[7] = test system: JEG-3; conditions: Gynecologic cancer cell panel viability, ATPlite luminescence, 48 h; series mostly up to 57.5 µM
In short: as §1

[8] = test system: OV90; conditions: Gynecologic cancer cell panel viability, ATPlite luminescence, 48 h; series mostly up to 57.5 µM
In short: as §1

[9] = test system: PA-1; conditions: Gynecologic cancer cell panel viability, ATPlite luminescence, 48 h; series mostly up to 57.5 µM
In short: as §1

[10] = test system: SKOV3; conditions: Gynecologic cancer cell panel viability, ATPlite luminescence, 48 h; series mostly up to 57.5 µM
In short: as §1

[11] = test system: Tov-21-G; conditions: Gynecologic cancer cell panel viability, ATPlite luminescence, 48 h; series mostly up to 57.5 µM
In short: as §1

[12] = test system: Tov112D; conditions: Gynecologic cancer cell panel viability, ATPlite luminescence, 48 h; series mostly up to 57.5 µM
In short: as §1
% is scaled to controls: 0 for no effect and ±100 for the full control effect.

OC/C=C/c1ccc(O[C@@H]2O[C@H](CO)[C@@H](O)[C@H](O)[C@H]2O)cc1
inactive: Potency [1] | Potency [2] | Potency [3] | Potency [4] | Potency [5] | Potency [6] | Potency [7] | Potency [8] | Potency [9] | Potency [10] | Potency [11] | Potency [12]

O=C(O)c1ccc(OC2OC(CO)C(O)C(O)C2O)cc1 (stereo unspecified)
inactive: Potency [1] | Potency [2] | Potency [3] | Potency [4] | Potency [5] | Potency [6] | Potency [7] | Potency [8] | Potency [9] | Potency [10] | Potency [11] | Potency [12]

CC(=O)CCC1=C(C)C(O[C@@H]2O[C@H](CO)[C@@H](O)[C@H](O)[C@H]2O)C(O)CC1(C)C (stereo partly specified)
inactive: Potency [1] | Potency [2] | Potency [3] | Potency [4] | Potency [5] | Potency [6] | Potency [7] | Potency [8] | Potency [9] | Potency [10] | Potency [11] | Potency [12]

CC1OC2OC(=O)C3(C)CC4=C(CO)C5=C(CC(=O)C4(C)C(C1=O)C23)C(C)(C)OC(=O)C5 (stereo unspecified)
inactive: Potency [1] | Potency [2] | Potency [3] | Potency [4] | Potency [5] | Potency [6] | Potency [7] | Potency [8] | Potency [9] | Potency [10] | Potency [11] | Potency [12]

C[C@H]1O[C@@H](O[C@H]2CC[C@@]3(C)C(CC[C@]4(C)C3CC=C3C5CC(C)(C)CC[C@]5(C(=O)O)CC[C@]34C(=O)O)C2(C)C)[C@H](O)[C@@H](O)[C@@H]1O (stereo partly specified)
inactive: Potency [1] | Potency [2] | Potency [3] | Potency [4] | Potency [5] | Potency [6] | Potency [7] | Potency [8] | Potency [9] | Potency [10] | Potency [11] | Potency [12]

C[C@H]1C(=O)N2c3ccccc3[C@@]3(O)C[C@@H]4C(=O)N[C@](C)(c5nc6ccccc6c(=O)n54)N1[C@@H]23
inactive: Potency [1] | Potency [2] | Potency [3] | Potency [4] | Potency [5] | Potency [6] | Potency [7] | Potency [8] | Potency [9] | Potency [10] | Potency [11] | Potency [12]

C/C1=C\C[C@]2(C)C(=O)C(O)=C([C@H](C)CO)[C@H]2C/C=C(\C)[C@@H](O)CC/C(C)=C/CC1
inactive: Potency [1] | Potency [2] | Potency [3] | Potency [4] | Potency [5] | Potency [6] | Potency [7] | Potency [8] | Potency [9] | Potency [10] | Potency [11] | Potency [12]

CC1CC[C@]2(C(=O)O)CC[C@]3(C(=O)O)C(=CCC4[C@@]5(C)CC[C@H](O[C@@H]6O[C@H](CO)[C@@H](O)[C@H](O)[C@H]6O)C(C)(C)C5CC[C@]43C)C2C1C (stereo partly specified)
inactive: Potency [1] | Potency [2] | Potency [3] | Potency [4] | Potency [5] | Potency [6] | Potency [7] | Potency [8] | Potency [9] | Potency [10] | Potency [11] | Potency [12]

C=C(C)C1CC[C@]2(C(=O)O)CC[C@]3(C(=O)O)[C@H](CCC4[C@@]5(C)CC[C@H](O)C(C)(C)C5CC[C@]43C)C12 (stereo partly specified)
inactive: Potency [1] | Potency [2] | Potency [3] | Potency [4] | Potency [5] | Potency [6] | Potency [7] | Potency [8] | Potency [9] | Potency [10] | Potency [11] | Potency [12]

CC1C(OC(=O)c2ccccc2)C(O)C2C(C(=O)O)=COC(OC3OC(CO)C(O)C(O)C3O)C12 (stereo unspecified)
inactive: Potency [1] | Potency [2] | Potency [3] | Potency [4] | Potency [5] | Potency [6] | Potency [7] | Potency [8] | Potency [9] | Potency [10] | Potency [11] | Potency [12]

COc1ccccc1Oc1ccc(N(Cc2cccnc2)S(=O)(=O)CC(F)(F)F)cc1
inactive: Potency [1] | Potency [2] | Potency [3] | Potency [4] | Potency [5] | Potency [6] | Potency [7] | Potency [8] | Potency [9] | Potency [10] | Potency [11] | Potency [12]

C/C=C/C=C/C=C/C(=O)OC1C=C(C=O)C(O)(C(=O)O)C2(C)CCCC(C)(C)C12 (stereo unspecified)
inactive: Potency [1] | Potency [2] | Potency [3] | Potency [4] | Potency [5] | Potency [6] | Potency [7] | Potency [8] | Potency [9] | Potency [10] | Potency [11] | Potency [12]

CCCOC(c1cc2nccc(C(=O)O)c2[nH]1)c1ccccc1Cl (stereo unspecified)
inactive: Potency [1] | Potency [2] | Potency [3] | Potency [4] | Potency [5] | Potency [6] | Potency [7] | Potency [8] | Potency [9] | Potency [10] | Potency [11] | Potency [12]

CC(=O)C1=CCC2C3CCC4CC(O[C@@H]5O[C@H](CO)[C@@H](O[C@@H]6O[C@@H](C)[C@H](O)[C@@H](O)[C@H]6O)[C@H](O)[C@H]5O[C@@H]5O[C@H](CO)[C@@H](O)[C@H](O)[C@H]5O)CCC4(C)C3CCC12C (stereo partly specified)
inactive: Potency [1] | Potency [2] | Potency [3] | Potency [4] | Potency [5] | Potency [6] | Potency [7] | Potency [8] | Potency [9] | Potency [10] | Potency [11] | Potency [12]

Cc1cc(Cl)ccc1COc1ccnn1-c1cc(C(=O)O)ccn1
inactive: Potency [1] | Potency [2] | Potency [3] | Potency [4] | Potency [5] | Potency [6] | Potency [7] | Potency [8] | Potency [9] | Potency [10] | Potency [11] | Potency [12]

CC1=CC(=O)C(=C(C)C)CC2C1CCC2(C)O (stereo unspecified)
inactive: Potency [1] | Potency [2] | Potency [3] | Potency [4] | Potency [5] | Potency [6] | Potency [7] | Potency [8] | Potency [9] | Potency [10] | Potency [11] | Potency [12]

CC1(C)CCC2(C(=O)OC3OC(CO)C(O)C(O)C3O)CCC3(C)C(=CCC4C5(C)CCC(OC6OC(C(=O)O)C(OC7OC(CO)C(O)C(O)C7O)C(OC7OC(CO)C(O)C(O)C7O)C6O)C(C)(C)C5CCC43C)C2C1 (stereo unspecified)
inactive: activity change, negative = cytotoxicity [1] -2.64% [at 11.6 µM] | activity change, negative = cytotoxicity [2] 3.96% [at 11.6 µM] | activity change, negative = cytotoxicity [3] 5.46% [at 11.6 µM] | activity change, negative = cytotoxicity [4] -0.153% [at 11.6 µM] | activity change, negative = cytotoxicity [5] 10.1% [at 11.6 µM] | activity change, negative = cytotoxicity [6] -1.3% [at 11.6 µM] | activity change, negative = cytotoxicity [7] -1.35% [at 11.6 µM] | activity change, negative = cytotoxicity [8] 3.02% [at 11.6 µM] | activity change, negative = cytotoxicity [9] 16.1% [at 11.6 µM] | activity change, negative = cytotoxicity [10] 13.2% [at 11.6 µM] | activity change, negative = cytotoxicity [11] 1.15% [at 11.6 µM] | activity change, negative = cytotoxicity [12] 6% [at 11.6 µM]

C[C@@H]1C(=O)O[C@H]2C[C@]34[C@H]5C[C@@H](C(C)(C)C)[C@]36[C@@H](OC(=O)[C@H]6O)O[C@]4(C(=O)O5)[C@]21O
inactive: Potency [1] | Potency [2] | Potency [3] | Potency [4] | Potency [5] | Potency [6] | Potency [7] | Potency [8] | Potency [9] | Potency [10] | Potency [11] | Potency [12]

O=C(O)c1cc(-c2c(-c3ccccc3)nn3ccccc23)n[nH]c1=O
inactive: Potency [1] | Potency [2] | Potency [3] | Potency [4] | Potency [5] | Potency [6] | Potency [7] | Potency [8] | Potency [9] | Potency [10] | Potency [11] | Potency [12]

CC1OC(OC2C(CO)OC(OCC3OC(OC(=O)C45CCC(C)(C)CC4C4=CCC6C7(C)CCC(OC8OC(CO)C(O)C(OC9OC(CO)C(O)C(O)C9O)C8O)C(C)(C)C7CCC6(C)C4(C)CC5)C(O)C(O)C3O)C(O)C2O)C(O)C(O)C1OC1OC(CO)C(O)C(O)C1O (stereo unspecified)
inactive: activity change, negative = cytotoxicity [1] -0.229% [at 6.55 µM] | activity change, negative = cytotoxicity [2] -14.1% [at 6.55 µM] | activity change, negative = cytotoxicity [3] 8.74% [at 6.55 µM] | activity change, negative = cytotoxicity [4] 5.26% [at 6.55 µM] | activity change, negative = cytotoxicity [5] 3.66% [at 6.55 µM] | activity change, negative = cytotoxicity [6] 13.1% [at 6.55 µM] | activity change, negative = cytotoxicity [7] 7.02% [at 6.55 µM] | activity change, negative = cytotoxicity [8] 6.18% [at 6.55 µM] | activity change, negative = cytotoxicity [9] 2.62% [at 6.55 µM] | activity change, negative = cytotoxicity [10] 13.6% [at 6.55 µM] | activity change, negative = cytotoxicity [11] 3.67% [at 6.55 µM] | activity change, negative = cytotoxicity [12] -6.51% [at 6.55 µM]

C[C@@H]1O[C@@H](O[C@H]2[C@H](O[C@H]3[C@H](O[C@H]4CC[C@@]5(C)C(CC[C@]6(C)C5CC=C5[C@@H]7CC(C)(C)C[C@@H](O)[C@]7(C)CC[C@]56C)[C@@]4(C)CO)O[C@H](C(=O)O)[C@@H](O)[C@@H]3O)OC[C@H](O)[C@@H]2O)[C@H](O)[C@H](O)[C@H]1O (stereo partly specified)
inactive: activity change, negative = cytotoxicity [1] -0.169% [at 11.6 µM] | activity change, negative = cytotoxicity [2] 0% [at 11.6 µM] | activity change, negative = cytotoxicity [3] -2.47% [at 11.6 µM] | activity change, negative = cytotoxicity [4] 1.77% [at 11.6 µM] | activity change, negative = cytotoxicity [5] 0% [at 11.6 µM] | activity change, negative = cytotoxicity [6] -7.13% [at 11.6 µM] | activity change, negative = cytotoxicity [7] -0.873% [at 11.6 µM] | activity change, negative = cytotoxicity [8] -3.06% [at 11.6 µM] | activity change, negative = cytotoxicity [9] -1.53% [at 11.6 µM] | activity change, negative = cytotoxicity [10] -7.2% [at 11.6 µM] | activity change, negative = cytotoxicity [11] -1.97% [at 11.6 µM] | activity change, negative = cytotoxicity [12] -12.3% [at 11.6 µM]

Cc1ccccc1NC(=O)Nc1ccc(CC(=O)N(C)[C@@H](CC(C)C)C(=O)NCC[C@H](NC(=O)[C@@H]2CCCN2S(=O)(=O)c2cc(Cl)cc(Cl)c2)C(=O)O)cc1
inactive: Potency [1] | Potency [2] | Potency [3] | Potency [4] | Potency [5] | Potency [6] | Potency [7] | Potency [8] | Potency [9] | Potency [10] | Potency [11] | Potency [12]

C[C@@H]1O[C@@H](OC[C@H]2O[C@@H](OC(CCCCc3ccc(O)cc3)CCc3ccc(O)cc3)[C@H](O)[C@@H](O)[C@@H]2O)[C@H](O)[C@H](O)[C@H]1O (stereo partly specified)
inactive: Potency [1] | Potency [2] | Potency [3] | Potency [4] | Potency [5] | Potency [6] | Potency [7] | Potency [8] | Potency [9] | Potency [10] | Potency [11] | Potency [12]
